Reference: PubChem BioAssay (NCI)
Where “and” joins values, the source holds several entries; their conditions need not be identical. Equal values may be shown once. Compounds without any hit were thinned out: in the full panel of roughly 79,000, 15% have a hit. Where a structure was tested more than once in an assay, its records may differ in their call. Calls of active or inactive are those of the source. No stated cut-off is given here; in the data, active means growth inhibition above about 70%; inactive means the rest.

Columns and labels:
[1] = NCI Yeast Anticancer Drug Screen. Data for the rad50 strain (AID 155);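 further: 0% = growth of vehicle-only cultures of the same strain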; conditions: S. cerevisiae rad50 strain growth inhibition, stronger effect = higher value
Summary of the method: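 Compounds were tested on a yeast strain with an engineered DNA damage repair alteration; the reported value is growth inhibition normalised to vehicle treatment.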

[2] = NCI Yeast Anticancer Drug Screen. Data for the mec2-1 strain (AID 157); conditions: S. cerevisiae mec2-1 strain, stronger effect = higher value
Summary of the method: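 Cells of the genetically defined mec2-1 yeast strain are incubated with test compound. Inhibition of growth is calculated against vehicle-treated controls.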

[3] = NCI Yeast Anticancer Drug Screen. Data for the sgs1 mgt1 strain (AID 161);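 further: 0% = growth of cultures given vehicle only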; conditions: S. cerevisiae sgs1 mgt1 strain, stronger effect = higher value
Summary of the method: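 Test agents were incubated with a DNA-repair-mutant yeast strain. Growth was then read and compared against vehicle-treated controls.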

[4] = NCI Yeast Anticancer Drug Screen. Data for the cln2 rad14 strain (AID 165);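 further: 0% = growth equal to vehicle treated cultures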; conditions: S. cerevisiae cln2 rad14 strain, stronger effect = higher value
Summary of the method: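 The screen exposed genetically defined yeast (cln2 rad14) to test compounds and scored growth inhibition relative to vehicle-treated controls.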

[5] = NCI Yeast Anticancer Drug Screen. Data for the bub3 strain (AID 167); conditions: S. cerevisiae bub3 mutant strain, stronger effect = higher value
Summary of the method: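 Growth of a checkpoint-deficient yeast mutant is measured after compound exposure. Values represent inhibition relative to vehicle.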

[6] = NCI Yeast Anticancer Drug Screen. Data for the mlh1 rad18 strain (AID 175); conditions: S. cerevisiae mlh1 rad18 strain growth inhibition, stronger effect = higher value
Summary of the method: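 Compound-treated yeast growth, normalised to vehicle controls. Strain bears defined DNA repair mutations.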

[7] = at 5.0 µM (retest, dose inferred, filed as 0.5)
[8] = at 50.0 µM (retest, dose inferred, filed as 5.0)

Measured: growth inhibition

Cc1nc2ccccc2cc1CCl
active: [1]; [8] 91% | [1]; at 50.0 µM 82.5% | [3]; [8] 91% | [4]; [8] 80% | [4]; at 50.0 µM 70.3% | [5]; [8] 76% | [6]; [8] 90%
inactive: [1]; [7] -113% | [2]; [7] -44% | [2]; [8] 46% | [2]; at 50.0 µM 59.5% | [3]; [7] -51% | [3]; at 50.0 µM 63.8% | [4]; [7] -47% | [5]; [7] -69% | [5]; at 50.0 µM 32.9% | [6]; [7] -122% | [6]; at 50.0 µM 69.8%

C=CCC(O)c1ccc(C(C)C)cc1 (stereo not drawn)
inactive: [1]; [7] 3% | [1]; [8] 7% | [1]; at 50.0 µM 18.9% and -7.9% | [2]; [7] 1% | [2]; [8] -3% | [2]; at 50.0 µM -7.55% and -1.05% | [3]; [7] -2% | [3]; [8] 1% | [3]; at 50.0 µM -5.65% and 13.1% | [4]; [7] -3% | [4]; [8] 0% | [4]; at 50.0 µM -5% and 16.4% | [5]; [7] 10% | [5]; [8] 16% | [5]; at 50.0 µM -2.85% and -2.2% | [6]; [7] 0% | [6]; [8] 7% | [6]; at 50.0 µM 15.4% and -13.9%

CCOC(CN=c1nc(N(C)C)ss1)OCC
inactive: [1]; [7] 1% | [1]; [8] -20% | [1]; at 50.0 µM 2.75% | [2]; [7] -9% | [2]; [8] -12% | [2]; at 50.0 µM -8% | [3]; [7] 11% | [3]; [8] -19% | [3]; at 50.0 µM -3.95% | [4]; [7] -22% | [4]; [8] -24% | [4]; at 50.0 µM 7.85% | [5]; [7] -1% | [5]; [8] -9% | [5]; at 50.0 µM 43.4% | [6]; [7] -5% | [6]; [8] -7% | [6]; at 50.0 µM -15.3%

Cc1cc(O)c(C(C)C)cc1Cl
26.8% (inactive) and 98.8% (active): [6]; at 50.0 µM
45.5% (inactive) and 99.2% (active): [3]; at 50.0 µM
inactive: [1]; [7] 5% | [2]; [7] 4% | [3]; [7] -6% | [3]; [8] 38% | [4]; [7] -4% | [4]; [8] 48% | [5]; [7] -4% | [6]; [7] 7%
4.75% (inactive) and 79.6% (active): [4]; at 50.0 µM
41% (inactive) and 98.6% (active): [2]; at 50.0 µM
13.2% (inactive) and 97.5% (active): [5]; at 50.0 µM
53.1% (inactive) and 98.7% (active): [1]; at 50.0 µM
active: [1]; [8] 79% | [2]; [8] 90% | [5]; [8] 98% | [6]; [8] 84%

C1=C(c2ccccc2)N(CCc2ccccc2)C(c2ccccc2)=CN1Cc1ccccc1
inactive: [1]; [7] -7% | [2]; [7] 1% | [3]; [7] 7% | [4]; [7] 2% | [5]; [7] 9% | [6]; [7] -4%
active: [1]; [8] 95% | [1]; at 50.0 µM 98.4% | [2]; [8] 97% | [2]; at 50.0 µM 98.5% | [3]; [8] 97% | [3]; at 50.0 µM 98.6% | [4]; [8] 96% | [4]; at 50.0 µM 98.5% | [5]; [8] 95% | [5]; at 50.0 µM 98.2% | [6]; [8] 97% | [6]; at 50.0 µM 98.7%

C=CCOC(=O)c1ccc(C(=O)OCC=C)cc1
inactive: [1]; [7] -5% | [1]; [8] -77% | [1]; at 50.0 µM 50.6% | [2]; [7] -11% | [2]; [8] -32% | [2]; at 50.0 µM 52.2% | [3]; [7] -1% | [3]; [8] -13% | [4]; [7] 4% | [4]; [8] -26% | [4]; at 50.0 µM 39.4% | [5]; [7] 6% | [5]; [8] -53% | [5]; at 50.0 µM 44.8% | [6]; [7] 0% | [6]; [8] -41% | [6]; at 50.0 µM 64.3%
active: [3]; at 50.0 µM 78.5%

N#CC1Sc2ccccc2N1C(=O)OCc1ccccc1 (stereo not drawn)
inactive: [1]; [7] 7% | [2]; [7] 4% | [3]; [7] 11% | [4]; [7] 11% | [5]; [7] 20% | [6]; [7] 9%
active: [1]; [8] 86% | [1]; at 50.0 µM 90.1% | [2]; [8] 86% | [2]; at 50.0 µM 86.8% | [3]; [8] 89% | [3]; at 50.0 µM 94% | [4]; [8] 82% | [4]; at 50.0 µM 81.2% | [5]; [8] 91% | [5]; at 50.0 µM 93.5% | [6]; [8] 90% | [6]; at 50.0 µM 91.8%

Cc1cccc(Cc2ccccc2Cl)c1O
inactive: [1]; [7] 0% | [2]; [7] -1% | [2]; at 50.0 µM 38% | [3]; [7] 1% | [4]; [7] -7% | [5]; [7] -1% | [6]; [7] -2% | [6]; at 50.0 µM 46.2%
active: [1]; [8] 93% | [1]; at 50.0 µM 83.2% | [2]; [8] 93% | [3]; [8] 80% | [3]; at 50.0 µM 89.2% | [4]; [8] 84% | [4]; at 50.0 µM 98.6% | [5]; [8] 82% | [5]; at 50.0 µM 89.8% | [6]; [8] 81%

COc1ccc(/C=C/NC=O)cc1
inactive: [1]; [7] -2% | [1]; [8] -1% | [1]; at 50.0 µM -17.2% | [2]; [7] -3% | [2]; [8] 0% | [2]; at 50.0 µM 0.35% | [3]; [7] -2% | [3]; [8] -1% | [3]; at 50.0 µM -9.6% | [4]; [7] -2% | [4]; [8] 4% | [4]; at 50.0 µM -8.25% | [5]; [7] 1% | [5]; [8] 6% | [5]; at 50.0 µM 19.8% | [6]; [7] -3% | [6]; [8] -2% | [6]; at 50.0 µM 28.9%

O/N=C/c1cc(I)c(O)c(I)c1
active: [1]; [7] 99% | [1]; [8] 98% | [1]; at 50.0 µM 98.8% | [2]; [7] 97% | [2]; [8] 99% | [2]; at 50.0 µM 98.2% | [3]; [7] 99% | [3]; [8] 99% | [3]; at 50.0 µM 98.8% | [4]; [7] 99% | [4]; [8] 98% | [4]; at 50.0 µM 98.3% | [5]; [7] 99% | [5]; [8] 99% | [5]; at 50.0 µM 98.8% | [6]; [7] 98% | [6]; [8] 98% | [6]; at 50.0 µM 98.5%

COC1/C=C\C=C(/C)C(=O)Nc2cc3nc4ccc(Br)cc4oc-3c(c2=O)CC(C)CC(OC)C(O)C(C)/C=C(\C)C1OC(N)=O (stereo not drawn)
active: [1]; [8] 97% | [1]; at 50.0 µM 89.2% | [2]; [8] 98% | [2]; at 50.0 µM 90.9% | [3]; [7] 96% | [3]; [8] 98% | [3]; at 50.0 µM 91.5% | [4]; [7] 85% | [4]; [8] 92% | [4]; at 50.0 µM 89% | [5]; [7] 94% | [5]; [8] 97% | [5]; at 50.0 µM 90.7% | [6]; [8] 98% | [6]; at 50.0 µM 88.1%
inactive: [1]; [7] 44% | [2]; [7] 57% | [6]; [7] 57%

CCCCC(O)CC (stereo not drawn)
inactive: [1]; [7] -6% | [1]; [8] 0% | [1]; at 50.0 µM -10% and 9.8% | [2]; [7] -8% | [2]; [8] -3% | [2]; at 50.0 µM -42.2% and 12.4% | [3]; [7] -2% | [3]; [8] 1% | [3]; at 50.0 µM 11.6% and 27.9% | [4]; [7] -3% | [4]; [8] -1% | [4]; at 50.0 µM 4.65% and 48.2% | [5]; [7] -6% | [5]; [8] 0% | [5]; at 50.0 µM -5.95% and 1.55% | [6]; [7] -4% | [6]; [8] 0% | [6]; at 50.0 µM 0.4% and -1.7%

OCc1ccccc1C(c1ccccc1)c1ccccc1
active: [1]; [8] 98% | [2]; [8] 99% | [3]; [8] 70% | [3]; at 50.0 µM 73% | [4]; [8] 98% | [5]; [8] 99% | [5]; at 50.0 µM 91% | [6]; [8] 94% | [6]; at 50.0 µM 84.1%
inactive: [1]; [7] 0% | [1]; at 50.0 µM 3.45% | [2]; [7] 9% | [2]; at 50.0 µM 64.7% | [3]; [7] -1% | [4]; [7] 8% | [4]; at 50.0 µM 5.85% | [5]; [7] 0% | [6]; [7] 6%

CCOC(=O)c1c[nH]c2c([N+](=O)[O-])cc(OC)cc2c1=O
inactive: [1]; [7] -1% | [1]; [8] 32% | [1]; at 50.0 µM 10.6% and 61.4% | [2]; [7] 2% | [2]; [8] 21% | [2]; at 50.0 µM 40.1% and 35.2% | [3]; [7] 3% | [3]; [8] 41% | [3]; at 50.0 µM 36% and 16.3% | [4]; [7] -6% | [4]; [8] 24% | [4]; at 50.0 µM -11.7% and -10.1% | [5]; [7] 2% | [5]; [8] 46% | [5]; at 50.0 µM 18.6% and 61% | [6]; [7] 6% | [6]; [8] 42%
56.9% (inactive) and 73% (active): [6]; at 50.0 µM

O=S(=O)(CC(Cl)c1ccccc1)c1nc2ccccc2s1 (stereo not drawn)
inactive: [1]; [7] -7% | [1]; [8] -7% | [1]; at 50.0 µM 69.5% | [2]; [7] 2% | [2]; [8] 2% | [3]; [7] 9% | [3]; [8] 9% | [4]; [7] -14% | [4]; [8] -14% | [4]; at 50.0 µM 43.2% | [5]; [7] -30% | [5]; [8] -30% | [6]; [7] -13% | [6]; [8] -13% | [6]; at 50.0 µM 47%
active: [2]; at 50.0 µM 79.1% | [3]; at 50.0 µM 72.7% | [5]; at 50.0 µM 71.4%

O=C(O)CSCc1ccc(Cl)cc1
inactive: [1]; [7] -2% | [1]; [8] 1% | [1]; at 50.0 µM 3.7% | [2]; [7] 2% | [2]; [8] -3% | [2]; at 50.0 µM -32.9% | [3]; [7] 2% | [3]; [8] 1% | [3]; at 50.0 µM -9.3% | [4]; [7] 0% | [4]; [8] -7% | [4]; at 50.0 µM 29.3% | [5]; [7] 2% | [5]; [8] 4% | [5]; at 50.0 µM 6.1% | [6]; [7] -1% | [6]; [8] -3% | [6]; at 50.0 µM -6.45%
